Measured values from the supplement of paper PMC8728848.
The full list was thinned out, with the strongest signals kept by preference.

The substances below were run on Man(a1-2)Man(a1-2)Man(a1-3)Man (assay: glycan array binding signal (z-score within array); higher = stronger binding). Conditions: glycan notation: IUPAC condensed, linker removed.
Method in brief: (§1)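 Glycan array data came from 3228 arrays in the Consortium for Functional Glycomics database, and only arrays with an available protein sequence were kept. Glycan names were put into IUPAC-condensed notation, and columns mapping to the same glycan were averaged. The binding signal is a within-array Z-score, averaged across arrays of one protein sequence run at different concentrations or buffers and across linkers. A negative Z-score can be read as non-binding.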

Substance	glycan array binding signal (z-score)
Actinohivin (Actinomycete K97)	3.74
AgI/IIC123-GFP (Streptococcus mutans)	-0.465
Wza (Escherichia coli), P0A930	2.8

These substances were tested on Man(a1-2)Man(a1-3)Man in the same assay as above. Conditions: glycan notation: IUPAC condensed, linker removed.
Method in brief: as §1

Substance	glycan array binding signal (z-score)
Actinohivin (Actinomycete K97)	1.82
BambL (Burhholderia ambifaria), Q0B4G1	-0.316
SpGH101 (Streptococcus pneumoniae), Q8DR60	-0.182

What follows are substances tested on Man(a1-2)Man(a1-3)[Man(a1-2)Man(a1-6)]Man in the same assay as above. Conditions: glycan notation: IUPAC condensed, linker removed.
Method in brief: as §1

Substance	glycan array binding signal (z-score)
Actinohivin (Actinomycete K97)	1.78
AgI/IIC123-GFP (Streptococcus mutans)	0.368
LcI (Legionella pneumophila)	-0.584
